# The whole screen tested about 52,000 compounds, of which about 1,700 (3.3%) were called active. The entries come from a sample that favours actives as a whole. Unmarked numbers belong to inactive results. Rule as the data show it: active = survival mostly below about 52% (no sharp cut-off); inactive = mostly above about 56%.
# Test system: Wild type
# Experiment: growth inhibition of S. aureus wild type versus tarO mutant, primary screen, teichoic acid synthesis inhibitors, RN4220, OD600 (AID 463173)
# Details: S. aureus RN4220 wild type/DeltatarO growth, OD600, 18 h, active compounds read low, screened at 18.75 µg/mL (by protocol)
row,Compound,survival
1,CN(C)c1oc(/C=C/c2ccc(F)cc2)nc1C#N,87%
2,CCCn1c2ccccc2c2cnn(CC(=O)NCc3ccccc3Cl)c(=O)c21,120%
3,Cc1ccc(C)n1-c1c(C(=O)NCCC(C)C)sc2ncccc12,79%
4,COc1ccc(-c2nc3ccccc3o2)cc1NC(=O)C(C)Oc1ccc(Cl)cc1Cl (centres undefined),8% (active)
5,O=C(CN1C(=O)C2(SCC(=O)N2c2ccccc2)c2ccccc21)NCc1ccccc1Cl (centres undefined),97%
6,CCCCS(=O)(=O)c1oc(-c2ccc(F)cc2)nc1S(=O)(=O)c1ccccc1,7% (active)
7,OCCNc1nc(-c2cccnc2)nc2ccccc12,119%
8,CCC(Oc1ccc(F)cc1)C(=O)Nc1nc2c(s1)CCCC2 (centres undefined),76%
9,CCCN1Cc2cccc(C(=O)Nc3ccc(C(C)=O)cc3)c2C1=O,89%
10,COc1cc(NC(=O)c2ccccc2)c(OC)cc1NC(=O)CN1CCCCC1,109%
11,COc1cc(Nc2nc(SCc3ccccc3Cl)nc3ccccc23)cc(OC)c1,95%
12,Cc1ccc(S(=O)(=O)N2Cc3ccccc3CC2C(=O)N(C)C)cc1 (centres undefined),102%
13,Cc1ccc(C(C(=O)NC2CCCCC2)N(C)Cc2ccccc2)cc1 (centres undefined),-1% (active)
14,CCOc1ccc(-c2cn3c(n2)sc2cc(C(=O)NCCCN(CC)CC)ccc23)cc1,2% (active)
15,COc1ccc(-c2nsc(NC(=O)C(C)Oc3ccc(Cl)c(C)c3)n2)cc1 (centres undefined),67%
16,CSc1ncc(C(=O)NCc2cccc(C)c2)c(-c2ccccc2)n1,65%
17,COC(=O)c1ccc(-n2nnc(-c3nsc(NC(=O)c4ccc(Cl)cc4)n3)c2C)cc1,79%
18,Cc1cc(C(=O)O)c2c(=O)n(C)c(=O)n(C)c2n1,81%
19,COc1ccc(C(=O)Nc2nc3c(s2)CCc2cc(OC)ccc2-3)cc1,41%
20,CC1CCc2nc3ncn(Cc4cccc(F)c4)c(=O)c3cc2C1 (centres undefined),66%

row,Compound,survival
1,COc1ccc(Nc2cc(C(=O)NCc3ccccc3)c3ccccc3n2)cc1OC,83%
2,Fc1ccc(C(NCCc2ccc(Cl)cc2)c2nnc(-c3ccccc3)o2)c(Cl)c1 (centres undefined),3% (active)
3,CCOc1ccc(OCC)c(NS(=O)(=O)c2c(C(=O)N3CCCCCC3)c(C)n(C)c2C)c1,71%
4,Cc1ccc(CNC(=O)CSc2c3c(nc4ccc(Cl)cc24)CCCC3)cc1,80%
5,COc1ccc2c(c1)CC(NC(=O)Nc1ccc(NC(C)=O)cc1)CO2 (centres undefined),121%
6,COc1ccc(CNS(=O)(=O)c2cnc(N)nc2)cc1,-4% (active)
7,COc1cc2c(-c3ccccc3Cl)nc3c(c(C)nn3-c3ccccc3)c2cc1OC,73%
8,COc1cc(NC(=O)Cn2cc(S(=O)(=O)c3ccccc3)c(=O)c3ccccc32)cc(OC)c1,78%
9,Cc1ccccc1Nc1c(-c2ccc(Cl)s2)nc2c(C)cccn12,69%
10,O=S1(=O)C=C(Sc2nnnn2-c2ccccc2)c2ccccc21,-1% (active)
11,CC1=CC(C)(C)N(C(=O)Cc2ccccc2)c2ccccc21,126%
12,CCOc1ccc(-n2nc(CO)c(C(=O)NCC(C)O)n2)cc1 (centres undefined),81%
13,Cc1ccccc1OC(=O)c1cc(-c2ccc3c(c2)OCCO3)on1,-6% (active)
14,COc1ccc(OC)c(CNCc2c(C(=O)O)n(Cc3ccccc3)c3cc(OC)ccc23)c1,84%
15,Cc1ccc(OCC(=O)Nc2cccc(-c3nc4ccccc4s3)c2)cc1,55%
16,CC1=C(C(=O)Nc2ccc(C)cc2C)C(c2cccs2)n2nc(SCc3ccccc3Cl)nc2N1 (centres undefined),76%
17,COc1ccc(-c2cc(C(=O)Oc3ccc(C)cc3)c3cc(C)ccc3n2)cc1,22%
18,CC(=O)Oc1cn(C(C)=O)c2ccccc12,84%
19,CNC(=O)Cn1c(=O)c2cccn2c2ccc(F)cc21,85%
20,CCCCn1c(SCC(=O)NCc2ccc(C)cc2)nc2c(sc3ccccc32)c1=O,69%

row,Compound,survival
1,COc1ccc(/C=C\c2onc(C)c2S(=O)(=O)N2CCC(C(=O)Nc3ccccc3OC)CC2)cc1,116%
2,CC(=O)Nc1c(C)nn(-c2ccccc2)c1N1CCC(C(=O)Nc2ccc(F)cc2Cl)CC1,60%
3,CCCCN(CCCC)CCNC(=O)c1cn(CC)c2ccc(S(=O)(=O)N3CCc4ccccc4C3)cc2c1=O,84%
4,COc1ccc(Cl)cc1NC(=O)CCC(=O)N1CCOc2ccccc21,83%
5,CCn1c2ccccc2c2cc(NC(=O)COc3cccc(C)c3)ccc21,34%
6,O=S(=O)(c1ccc(Cl)cc1)c1nc(-c2ccco2)oc1SCc1ccc(F)cc1,73%
7,CCc1ccc(NC(=O)Cc2c(C(=O)O)c(C)cn2C)cc1,76%
8,CN1CC2(C)CN(C(=O)c3ccccc3Cl)CC(C)(C1)C2,112%
9,COc1ccc(CNS(=O)(=O)c2ccc(-c3cc(C(F)(F)F)on3)s2)cc1OC,133%
10,Cc1cn2c(=O)cc(COC(=O)COc3ccc(F)cc3)nc2s1,81%
11,Cc1nn2c(=O)cc(COC(=O)Cc3ccccc3)nc2s1,80%
12,Cc1ccc2c(c1)C(=O)C(=O)N2Cc1ccc(OCCC(C)C)cc1,79%
13,Cc1noc2nc(C(=O)O)nc(N3CCCCC3)c12,73%
14,CS(=O)(=O)c1oc(-c2ccc(F)cc2)nc1S(=O)(=O)c1ccc(Cl)cc1,-1% (active)
15,CC(=O)c1ccc(NC(=O)CC2Nc3cccc4cccc(c34)NC2=O)cc1 (centres undefined),96%
16,CN(C(=O)Cn1cc(S(=O)(=O)Cc2ccccc2Cl)c2ccccc21)c1ccccc1,146%
17,CCOC(=O)c1c(NC(=O)COc2cccc(C)c2C)sc2c1CCC(CC)C2 (centres undefined),78%
18,CCCN(C(=O)CCc1nc(-c2ccccc2F)no1)c1ccc(CC)cc1,-2% (active)
19,CCCn1c2ccccc2c2cnn(CC(=O)N3CCC(C)CC3)c(=O)c21,67%
